C8 TRAIL sens: viability loss with TRAIL in NB7+C8 cells, primary screen, TRAIL sensitizer project, cell-based, ATPlite luminescence; hit rate 1% among 360,000; inhibition (viability loss, TRAIL sensitization), % at 10 µM; AID 624354, 2012;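 active = compounds causing at least 50% loss of cell viability in the single-dose screen, relative to plate controls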
TWEAK-Fn14 inh: inhibitors of TWEAK-Fn14 signaling, primary screen, luciferase reporter cells, uHTS. hit rate 2% among 360,000. TWEAK-stimulated Fn14 reporter cells, luciferase luminescence, 8 h. inhibition, % at 10 µM. AID 1159606, 2016; in the data active = inhibition above about 50%
PPC-1+TRAIL kill: compounds killing PPC-1 cancer cells with TRAIL present, primary screen, TRAIL potentiator project, ATPLite luminescence, uHTS; PPC-1 cells + TRAIL, ATPLite viability luminescence; cell killing (% activity), % at 4 µM or 5 µM; hit rate 0.41% among 220,000; AID 1443, 2008;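 active = cell killing above 50% in the first pass at 4 µM, then a duplicate retest at 5 µM averaging 50% or more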;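 also: plate controls were cells with TRAIL plus DMSO for no effect and medium-only wells lacking cells for full effect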
HSP90 inh: HSP90 inhibitors, primary screen, cell lysate, luminescence; hit rate 0.91% among 290,000; Rabbit reticulocyte lysate, luciferase refolding luminescence, 3 h; inhibition, % at 5.6 µM; Heat shock protein HSP 90 (rabbit reticulocyte lysate; luciferase refolding); AID 1789, 2009;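 active = inhibition above the screen-wide mean plus 3 SD, computed separately per campaign, cut at about 16% in these data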;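 also: 0% = DMSO wells and 100% = 60 µM geldanamycin wells; inhibitors lower the luminescence because luciferase stays unfolded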
Platelet DG rel: inhibitors of platelet dense granule secretion, primary screen, cell-based, MLPCN, human platelets; human platelet-rich plasma, SFLLRN dense granule ATP release, luminescence; inhibition, %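 (compounds screened at 7.5 µM in platelet-rich plasma)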; hit rate 0.22% among 300,000;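 active = mean replicate score, as percent of positive control, at or above 50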
TROY signal inh: inhibitors of TROY-driven NF-kB signaling, primary screen, Q293 LMP1-TROYcd cells, NF-kB luciferase, uHTS. Q293 LMP1-TROYcd NF-kB luciferase reporter, 4 h. inhibition, % at 10 µM. hit rate 0.98% among 360,000. AID 1347056, 2019;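 active = compounds whose plate-normalised and pattern-corrected inhibition of the luciferase reporter signal at the single screening dose is 50% or more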
Active calls of the source: *; . = not tested or not shown. Only some compounds are listed: those with a hit (about 3.5% of all), similar ones and a draw of the others.

SMILES	C8 TRAIL sens	TWEAK-Fn14 inh	PPC-1+TRAIL kill	HSP90 inh	Platelet DG rel	TROY signal inh
CC(C)(C)C1CCC(OC(=O)c2cncc(Br)c2)CC1 (centres undefined)	5	74*	16	1	3	71*
COc1ccc(-c2cc(CNC(=O)CCl)on2)cc1	-3	76*	5	-2	-1	.
CCOC(=O)c1c(C)[nH]c(C(=O)OCC(=O)Nc2ccc(Cl)cn2)c1C	-6	-16	.	.	.	-19
S=c1sc2c(N3CCN(Cc4ccccc4)CC3)ncnc2n1-c1ccccc1	21	58*	0	6	8	56*
Cc1cc(C)n(C(C)CC(=O)Nc2ccc3c(c2)OCCO3)n1 (centres undefined)	6	61*	.	2	-9	43
C#CCN1C(=O)S/C(=C\c2ccc(-c3ccc(Cl)c(C(=O)O)c3)o2)C1=O	11	-13	.	23*	8	-40
CCOC(=O)C1CCN(S(=O)(=O)c2c(Cl)ccc3nonc23)CC1	41	75*	.	-2	0	68*
Cc1cccc(Nc2ccncc2S(N)(=O)=O)c1	-6	70*	.	.	-5	12
CCn1c(SCC(=O)Nc2nc(-c3ccccc3)cs2)nnc1-c1ccccc1	7	54*	9	1	6	43
COc1ccc(OC)c2sc(N3CCc4ccccc4C3)nc12	17	-16	13	2	-11	-24
O=C(OCc1nc2ccc(Cl)cc2n1CCO)c1ccccc1	1	7	10	2	-6	-6
CCOc1cc(NC(=O)CCl)c(OCC)cc1NC(=O)CCl	91*	44	16	-1	4	8
CC(Oc1ccc(Cl)cc1Cl)C(=O)N(Cc1ccco1)C1CCS(=O)(=O)C1 (centres undefined)	-1	83*	11	1	1	.
Cc1cc(C)c2cc3c(N)c(C(=O)Nc4c(C)[nH]c(=O)[nH]c4=O)sc3nc2c1	-13	66*	5	1	1	16
C=CC(=O)N1C/C(=C/c2ccc(Cl)cc2)C(=O)/C(=C\c2ccc(Cl)cc2)C1	93*	107*	.	.	.	85*
CN1CCc2c(sc3nc(SCC(N)=O)n(-c4ccccc4)c(=O)c23)C1	-4	57*	12	2	1	.
Cc1ccc(C(=O)/C=C/Nc2ccc3c(c2)OCO3)cc1	61*	-9	50	2	7	-8
O=C(OCn1ncc(Br)c(Br)c1=O)c1ccccc1Cl	93*	97*	31	5	9	80*
COc1ccc(-n2ncc3c(N4CCN(Cc5ccccc5)CC4)ncnc32)cc1	38	81*	17	2	-4	61*
O=C(CN1C(=O)c2ccccc2S1(=O)=O)NCc1ccccc1Cl	-2	-9	4	-2	-2	-5
CCN(CC)S(=O)(=O)c1ccc(C(=O)Nc2cc(C)cc(C)c2)cc1	5	9	12	1	-4	-29
CCCOc1ccccc1C1CC(=O)Nc2cc3c(cc21)OCCO3 (centres undefined)	-11	55*	-2	0	0	48
O=C(CSc1nc2ccccc2c(=O)n1Cc1ccco1)c1ccc(F)cc1	0	58*	4	0	-1	64*
O=[N+]([O-])c1ccc(S(=O)(=O)NN=CCCc2ccccc2)cc1	-7	-12	.	.	.	-10
Cc1c(-n2c(=O)n(Cc3ccccc3)c(=O)c3[nH]cnc32)cccc1S(C)=O (centres undefined)	3	0	.	3	4	-6
SMILES	C8 TRAIL sens	TWEAK-Fn14 inh	PPC-1+TRAIL kill	HSP90 inh	Platelet DG rel	TROY signal inh
Fc1cccc(CSc2nc3ccncc3[nH]2)c1	58*	-18	41	4	3	-55
COc1cccc(SCc2noc(C(=O)NCCC(C)C)c2C(=O)NCCC(C)C)c1	11	-19	.	.	-2	-4
O=C(CCNC(=O)c1ccccc1Cl)Nc1nc(-c2ccc(F)cc2)cs1	-6	18	18	2	-2	18
CCCCNCCCOc1ccc(C)cc1Br	1	14	8	5	-3	-6
Oc1c(Cl)cc(Cl)cc1C=Nc1ccc2c(c1)OCCO2	-3	75*	13	7	12	63*
NNC(=O)c1ccc(CSc2cccc3cccnc23)cc1	-7	-29	14	3	-5	-13
COc1ccc(C(=O)NCCn2cc(SCC(=O)Nc3nnc(C)s3)c3ccccc32)cc1	-1	67*	.	17*	-11	62*
Cc1cc(C)n(CCNC(=O)c2cc(COc3ccc4ncccc4c3)on2)n1	29	9	14	-4	-4	13
COc1ccccc1CN1C(=O)C(Cc2ccccc2)ON=C1c1ncccc1C (centres undefined)	24	13	.	.	.	-5
O=C(CSc1nc(=O)n(CCN2CCOCC2)c2c1CCC2)Nc1ccc(OC(F)(F)F)cc1	8	-1	.	.	-2	-5
CCCCN(CC(=O)NC1CC1)S(=O)(=O)c1ccc(OCC)cc1	-23	2	.	.	.	4
C/C(CC(=O)Nc1ccc(C)c(Cl)c1)=N\NC(=O)C1CCCCC1	-4	7	.	-2	2	13
CC(C)(C)NC(=S)Nc1ccc(Nc2ccccc2)cc1	-8	56*	2	1	-7	-61
COC(=O)[C@@H]1C[C@@]2(O)[C@H](O)[C@H](O)[C@H](O)C[C@H]2N1Cc1ccc(-c2ccccc2)cc1	6	0	4	.	-3	-1
O=C(Nc1ccncc1)c1ccc(Cl)c(S(=O)(=O)N2CCc3ccccc32)c1	17	78*	.	.	6	46
COc1ccc(OC)c(/C=N/NC(=O)c2[nH]ncc2Br)c1	-9	2	10	3	10	-15
COc1ccc(CCn2c(-c3ccco3)nc3nc4ccccc4nc32)cc1	10	57*	8	-2	9	32
CCN(CC)C(=S)Oc1ccc(Cl)cc1Cl	8	97*	-3	0	-7	-3
O=C(CSc1nc2ccccc2s1)NCc1ccc2c(c1)OCO2	-6	62*	-4	-2	-8	11
O=C(/C(C=Nc1ccc(Br)cc1)=C(/O)c1ccco1)C(F)(F)F	43	39	60*	1	21	-34

Screening results: PubChem, several laboratories
